Test systems include HCT-15 colon; HT29 colon; SNB-75 CNS; SNB-19 CNS; U251 CNS; PC-3 prostate; SK-MEL-5 melanoma; UACC-62 melanoma; LOX IMVI melanoma; SK-MEL-28 melanoma; SK-MEL-2 melanoma; EKVX NSCLC; SN12C renal; UO-31 renal; TK-10 renal; ACHN renal; CAKI-1 renal; A498 renal; CCRF-CEM leukemia; MOLT-4 leukemia.
Assay in all cases: NCI-60 one-dose screen, 48 h (100 = growth as untreated, 0 = no growth, -100 = all killed)
Conditions in all cases: 10 µM unless noted

“And” between values parts separate entries of the source, which are not always exact repeats. Identical values can stand only once. Compounds without any hit were thinned out: in the full panel of roughly 83,000, 20% have a hit.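 Percent growth is the endpoint: 0 to 100 indicates growth inhibition (40 means 60% inhibition), 0 means no net growth, and negative values indicate cell death.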 The source made the active and inactive calls. How the source made its calls: active means growth percent below 10; inactive means the rest.

For `CO/N=C/C=C\C(=O)N/C=C/C[C@H]1/C=C/[C@H](O)/C=C\C=C\c2cccc(O)c2C(=O)O1`, the growth was 11.9% (inactive) and 16.7% (inactive) in the test on HCT-15 colon; 9.82% (active) and 7.92% (active) in the test on HT29 colon; 25.2% (inactive) and -14.6% (active) with SNB-75 CNS; 68.3% (inactive) and 56.7% (inactive) in the test on SNB-19 CNS; 33.3% (inactive) and 32.2% (inactive) in the test with U251 CNS; 37.5% (inactive) and 25.3% (inactive) in the test on PC-3 prostate. Moreover, the growth is -70.6% (active) and -68.6% (active) in the test with SK-MEL-5 melanoma; -1.1% (active) and -43.6% (active) with UACC-62 melanoma; -45.7% (active) and -73.7% (active) in the test with LOX IMVI melanoma; 32.1% (inactive) in the test with SK-MEL-28 melanoma; 5.72% (active) and -20.7% (active) in the test with SK-MEL-2 melanoma; 35.1% (inactive) and 47.9% (inactive) with EKVX NSCLC. The growth is 48.5% (inactive) and 40.9% (inactive) in the test with SN12C renal; 14.2% (inactive) and -7.71% (active) with UO-31 renal; 53.9% (inactive) and 52% (inactive) with TK-10 renal; 31.1% (inactive) and 22.4% (inactive) in the test on ACHN renal; 9.88% (active) and 2.94% (active) in the test with CAKI-1 renal; 44.1% (inactive) and 10.3% (inactive) with A498 renal. Moreover, the growth was 33% (inactive) and 32.7% (inactive) in the test on CCRF-CEM leukemia; 27.7% (inactive) and 14.6% (inactive) in the test with MOLT-4 leukemia.

Turning to `CN(C)CCCN1c2ccccc2Sc2ccc(Cl)cc21`, the growth is 73.4% (inactive) and 109% (inactive) and 88.5% (inactive) in the test on HCT-15 colon; 27.4% (inactive) and 120% (inactive) and 62.9% (inactive) in the test with HT29 colon; 48.3% (inactive) and 106% (inactive) and 58.8% (inactive) in the test with SNB-75 CNS; 98.2% (inactive) and 92.4% (inactive) and 94.5% (inactive) in the test on SNB-19 CNS; 78.1% (inactive) and 106% (inactive) and 93.4% (inactive) with U251 CNS; 67.3% (inactive) and 103% (inactive) and 80.3% (inactive) in the test on PC-3 prostate. The growth with SK-MEL-5 melanoma was 3.06% (active) and 102% (inactive) and 79% (inactive); with UACC-62 melanoma, 75.3% (inactive) and 89.8% (inactive) and 88.9% (inactive); in the test with LOX IMVI melanoma, 78.3% (inactive) and 113% (inactive) and 100% (inactive); in the test with SK-MEL-28 melanoma it was 83.6% (inactive) and 108% (inactive) and 98.8% (inactive); with SK-MEL-2 melanoma it was 77.6% (inactive) and 107% (inactive) and 112% (inactive); in the test on EKVX NSCLC it was 91.6% (inactive) and 147% (inactive). The growth was 66.7% (inactive) and 117% (inactive) and 78.8% (inactive) in the test with SN12C renal; 54.4% (inactive) and 89.3% (inactive) and 50.3% (inactive) in the test on UO-31 renal; 122% (inactive) and 92.6% (inactive) in the test with TK-10 renal; 44.8% (inactive) and 108% (inactive) and 68.7% (inactive) with ACHN renal; 75.1% (inactive) and 257% (inactive) and 52.5% (inactive) in the test with CAKI-1 renal; 105% (inactive) and 120% (inactive) and 108% (inactive) in the test with A498 renal. The growth with CCRF-CEM leukemia is 73.6% (inactive) and 98.7% (inactive); in the test with MOLT-4 leukemia, 69.7% (inactive) and 102% (inactive) and 83.3% (inactive).

Turning to `NC(=S)N/N=C(\c1ccc(Br)cc1)C1CC1`, the growth in the test on HCT-15 colon was 81.8% (inactive) and 82.9% (inactive); with HT29 colon, 68.4% (inactive); in the test on SNB-75 CNS, 87.1% (inactive) and 76.7% (inactive); in the test with SNB-19 CNS it was 108% (inactive); with U251 CNS, 93.2% (inactive); in the test on PC-3 prostate, 84.1% (inactive) and 61.5% (inactive). For the same compound, the growth was 100% (inactive) and 95.9% (inactive) in the test on SK-MEL-5 melanoma; 98.4% (inactive) in the test with UACC-62 melanoma; 86.2% (inactive) in the test on LOX IMVI melanoma; 102% (inactive) and 103% (inactive) with SK-MEL-28 melanoma; 92.8% (inactive) with SK-MEL-2 melanoma; 58% (inactive) and 68.4% (inactive) in the test with EKVX NSCLC. Besides, the growth in the test on SN12C renal is 89.5% (inactive); in the test on UO-31 renal, 61.4% (inactive) and 56.8% (inactive); in the test with TK-10 renal it was 119% (inactive); with ACHN renal it was 95.7% (inactive) and 93% (inactive); in the test with CAKI-1 renal, 83.7% (inactive) and 81.4% (inactive); in the test with A498 renal, 99.5% (inactive). Also, the growth with CCRF-CEM leukemia is 52.5% (inactive) and 55.6% (inactive); in the test on MOLT-4 leukemia, 38% (inactive) and 45.2% (inactive).

Regarding `COc1cc(/C=N/Nc2nc3c([nH]2)c(=O)n(C)c(=O)n3C)ccc1O`, the growth was 105% (inactive) with HCT-15 colon; 97.7% (inactive) and 110% (inactive) in the test on HT29 colon; 86.9% (inactive) and 88% (inactive) in the test with SNB-75 CNS; 112% (inactive) and 108% (inactive) in the test with SNB-19 CNS; 99.1% (inactive) and 104% (inactive) in the test with U251 CNS; 99% (inactive) and 98% (inactive) in the test with PC-3 prostate. For the same compound, the growth was 97.9% (inactive) and 104% (inactive) in the test on SK-MEL-5 melanoma; 91.9% (inactive) and 97.9% (inactive) in the test on UACC-62 melanoma; 98.2% (inactive) and 116% (inactive) in the test on LOX IMVI melanoma; 108% (inactive) and 107% (inactive) in the test with SK-MEL-28 melanoma; 98.2% (inactive) and 108% (inactive) in the test with SK-MEL-2 melanoma; 103% (inactive) and 119% (inactive) in the test on EKVX NSCLC. Also, the growth was 97.4% (inactive) and 98.2% (inactive) with SN12C renal; 86.7% (inactive) and 86.2% (inactive) in the test with UO-31 renal; 95.7% (inactive) and 93.1% (inactive) in the test with TK-10 renal; 109% (inactive) in the test with ACHN renal; 99.3% (inactive) and 118% (inactive) in the test with CAKI-1 renal; 82.3% (inactive) and 77.6% (inactive) with A498 renal. The growth with CCRF-CEM leukemia was 89.2% (inactive) and 104% (inactive); with MOLT-4 leukemia it was 87.9% (inactive) and 97.5% (inactive).

In the case of `CC(C)Cc1ccc(C(C)C(=O)NCc2ccc(Cn3c(=O)sn(CCCI)c3=O)cc2)cc1` (stereo not given), the growth in the test with HCT-15 colon was 101% (inactive) and -54.2% (active); with HT29 colon, 61.7% (inactive) and -58.7% (active); with SNB-75 CNS, 95.4% (inactive) and -73.6% (active); in the test with SNB-19 CNS, 85.4% (inactive) and 37.4% (inactive); in the test with U251 CNS, 83.4% (inactive) and -70.5% (active); in the test on PC-3 prostate it was 93.6% (inactive) and -70% (active). For the same compound, the growth in the test on SK-MEL-5 melanoma is 74.2% (inactive) and -96.6% (active); in the test with UACC-62 melanoma, 95.2% (inactive) and -83.2% (active); in the test on LOX IMVI melanoma it was 99.6% (inactive) and -96.6% (active); in the test with SK-MEL-28 melanoma, 106% (inactive) and -72.2% (active); with SK-MEL-2 melanoma, 104% (inactive) and -40.1% (active); with EKVX NSCLC, 90.6% (inactive) and -64.7% (active). In addition, the growth in the test on SN12C renal was 90.4% (inactive) and -76.9% (active); in the test on UO-31 renal it was 70.3% (inactive) and -100% (active); with TK-10 renal, 99.8% (inactive) and -90.7% (active); in the test with ACHN renal it was 72% (inactive) and -100% (active); in the test on CAKI-1 renal, 92.1% (inactive) and -82.9% (active); in the test on A498 renal, 79.4% (inactive) and -2.41% (active). For the same compound, the growth in the test on CCRF-CEM leukemia was 37% (inactive) and 2.58% (active); with MOLT-4 leukemia it was 49% (inactive) and -3.72% (active).

Consider `O=S1(=O)CC(Br)C(Br)C1` (stereo not given), for which the growth in the test with HCT-15 colon is 49.1% (inactive) and 61.1% (inactive); in the test with HT29 colon, 27.7% (inactive) and 79% (inactive); in the test on SNB-75 CNS it was 100% (inactive) and 88.8% (inactive); in the test on SNB-19 CNS it was 98.7% (inactive) and 97.2% (inactive); in the test on U251 CNS, 98% (inactive) and 97% (inactive); in the test on PC-3 prostate it was 86.3% (inactive) and 92.6% (inactive). Besides, the growth with SK-MEL-5 melanoma is 93.2% (inactive) and 99.2% (inactive); in the test with UACC-62 melanoma, 86.5% (inactive) and 93.4% (inactive); in the test with LOX IMVI melanoma, 81.3% (inactive) and 38.4% (inactive); with SK-MEL-28 melanoma, 80.8% (inactive) and 106% (inactive); with SK-MEL-2 melanoma it was 82.4% (inactive) and 83.3% (inactive); in the test with EKVX NSCLC, 93.9% (inactive). Moreover, the growth with SN12C renal is 93.2% (inactive) and 88.3% (inactive); in the test with TK-10 renal it was 40% (inactive) and 63.8% (inactive); in the test with ACHN renal, 42.2% (inactive) and 69.8% (inactive); in the test with CAKI-1 renal it was 45.1% (inactive) and 65.5% (inactive); with A498 renal, 112% (inactive); with CCRF-CEM leukemia it was 33.7% (inactive). The growth in the test on MOLT-4 leukemia is 61.3% (inactive) and 68.6% (inactive).

Turning to `O=[N+]([O-])c1ccc(-n2[nH]nnc2=S)cc1`, the growth is 97.5% (inactive) in the test on HCT-15 colon; 99.2% (inactive) in the test on HT29 colon; 89.1% (inactive) with SNB-75 CNS; 98.1% (inactive) in the test on SNB-19 CNS; 108% (inactive) with U251 CNS; 92% (inactive) with PC-3 prostate. For the same compound, the growth in the test with SK-MEL-5 melanoma is 122% (inactive); with UACC-62 melanoma, 94.6% (inactive); in the test with LOX IMVI melanoma, 94.4% (inactive); with SK-MEL-28 melanoma it was 106% (inactive); with SK-MEL-2 melanoma, 109% (inactive); in the test with EKVX NSCLC it was 101% (inactive). For the same compound, the growth was 94% (inactive) in the test with SN12C renal; 80.5% (inactive) in the test on UO-31 renal; 102% (inactive) in the test with ACHN renal; 106% (inactive) with CCRF-CEM leukemia; 102% (inactive) with MOLT-4 leukemia.

`OCc1ccccn1`: the growth was 109% (inactive) in the test with HCT-15 colon; 104% (inactive) in the test with HT29 colon; 74.5% (inactive) in the test on SNB-75 CNS; 109% (inactive) in the test on SNB-19 CNS; 102% (inactive) with U251 CNS; 97.8% (inactive) in the test on PC-3 prostate. The growth in the test on SK-MEL-5 melanoma is 99.8% (inactive); in the test with UACC-62 melanoma, 103% (inactive); with LOX IMVI melanoma, 102% (inactive); in the test with SK-MEL-28 melanoma it was 112% (inactive); with SK-MEL-2 melanoma, 106% (inactive); with EKVX NSCLC it was 110% (inactive). Also, the growth was 97.4% (inactive) in the test with SN12C renal; 100% (inactive) with TK-10 renal; 107% (inactive) in the test on ACHN renal; 101% (inactive) with CAKI-1 renal; 81.8% (inactive) in the test with A498 renal; 103% (inactive) in the test on CCRF-CEM leukemia. Further, in the test on MOLT-4 leukemia, the growth was 99.1% (inactive).

Source of the values: PubChem BioAssay (NCI).
